In ChEMBL document CHEMBL1201862, “PubChem BioAssay data set” (2004):

Assay: M. tuberculosis growth inhibition, dose response, 7H9 media, purified and synthesized compounds, set 6 (AID 504897); call rule not given here
Type: functional

SMILES | IC90
NC(=O)c1cnccn1 | > 100 µM (active)
O=C(CSc1ccccn1)NC1CCCCC1 | > 100 µM (active)
CCCc1cc(C(N)=S)ccn1 | > 100 µM (active)
COC(=O)c1ccc(CNc2c(N3CCCC3)c(=O)c2=O)cc1 | > 100 µM (active)
Cc1[nH]c2ccccc2c1C(=O)COC(=O)c1ccc([N+](=O)[O-])s1 | > 67.8 µM (active)
